Measurements published in PubChem BioAssay AID1159580 (chemical genetic matrix, 2015).
Where “and” joins values, the source holds several entries; their conditions need not be identical. Identical values can stand only once. The whole screen tested about 5,500 compounds, of which about 2,000 (36%) were called active. Roughly 18% stayed inconclusive and do not appear here. Cut-off read from the data, not from the text of the source: active = normalized growth mostly below about 0.91 (no sharp cut-off); inconclusive = no clear call, values can overlap the other calls; inactive = mostly above about 0.92. The list shows a part of the results.

Assay: chemical genetic growth profiling, strain panel (AID 1159580);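 note: tested at 20 µM; growth read once vehicle control cultures reached saturation at 30 °C; 1 = growth at the plate median or of vehicle wells; lower values mean less growth of the strain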
Details: S. cerevisiae deletion strains, growth OD

Measured: normalized growth

CC(=O)OCC(=O)[C@@]1(O)CCC2C3C[C@H](C)C4=CC(=O)C=CC4(C)C3[C@@H](O)CC21C (stereo partly specified)
inactive: locus YAL013W, strain DEP1, hits give low values 1.01 | locus YAL021C, strain ccr4, hits give low values 1.03 | locus YAL026C, strain drs2, hits give low values 1.03 | locus YAL030W, strain snc1, hits give low values 1.01 | locus YBL061C, strain skt5, hits give low values 1.01 | locus YBR009C, strain hhf1, hits give low values 0.985 | locus YBR021W, strain FUR4, hits give low values 0.968 | locus YBR023C, strain chs3, hits give low values 1.02 | locus YBR171W, strain sec66, hits give low values 1.03 | locus YBR229C, strain ROT2, hits give low values 1.01 | locus YBR231C, strain swc5, hits give low values 1.01 | locus YBR279W, strain paf1, hits give low values 1.01 | locus YCL011C, strain gbp2, hits give low values 1.02 | locus YCL016C, strain dcc1, hits give low values 1.01 | locus YCL029C, strain bik1, hits give low values 1.01 | locus YCL061C, strain MRC1, hits give low values 1.03 | locus YCL069W, strain vba3, hits give low values 1.03 | locus YCR088W, strain abp1, hits give low values 1.02 | locus YDL005C, strain med2, hits give low values 1.01 | locus YDL035C, strain GPR1, hits give low values 1.01 | locus YDL040C, strain nat1, hits give low values 1.01 | locus YDL074C, strain BRE1, hits give low values 0.994 | locus YDL101C, strain DUN1, hits give low values 1.01 | locus YDL134C, strain PPH21, hits give low values 1.01 | locus YDL185W, strain tfp1, hits give low values 1.01 | locus YDL192W, strain arf1, hits give low values 1 | locus YDR001C, strain nth1, hits give low values 1.01 | locus YDR069C, strain doa4, hits give low values 1.02 | locus YDR101C, strain arx1, hits give low values 1 | locus YDR137W, strain rgp1, hits give low values 1.03 | locus YDR150W, strain NUM1, hits give low values 1.01 | locus YDR159W, strain sac3, hits give low values 0.995 | locus YDR162C, strain NBP2, hits give low values 0.992 | locus YDR195W, strain ref2 1.01 | locus YDR297W, strain sur2, hits give low values 0.994 | locus YDR318W, strain mcm21, hits give low values 1.01 | locus YDR334W, strain swr1, hits give low values 1.02 | locus YDR335W, strain msn5, hits give low values 1.02 | locus YDR388W, hits give low values 1.01 | locus YDR392W, strain spt3, hits give low values 1.03 | locus YDR502C, strain sam2, hits give low values 0.989 | locus YEL003W, strain gim4, hits give low values 1.02 | locus YEL037C, strain rad23, hits give low values 1.02 | locus YEL061C, strain CIN8 (second series), hits give low values 1.02 | locus YEL061C, strain CIN8, hits give low values 1.01 | locus YER015W, strain faa2, hits give low values 1.01 | locus YER016W, strain bim1, hits give low values 1.03 | locus YER110C, hits give low values 1.01 | locus YER111C, strain swi4, hits give low values 1.02 | locus YER155C, strain BEM2 (second series), hits give low values 1.05 | locus YER155C, strain BEM2, hits give low values 1.01 | locus YER167W, strain BCK2, hits give low values 1.01 | locus YFR010W, strain ubp6, hits give low values 0.996 | locus YGL078C, strain dbp3, hits give low values 1 | locus YGL086W, strain mad1, hits give low values 1.02 | locus YGL167C, strain pmr1, hits give low values 1.02 | locus YGL173C, strain kem1, hits give low values 1.03 | locus YGL227W, strain vid30, hits give low values 1.02 | locus YGL240W, strain doc1, hits give low values 1 | locus YGL248W, strain PDE1, hits give low values 1 | locus YGL253W, strain hxk2, hits give low values 1.01 | locus YGR078C, strain PAC10, hits give low values 0.996 | locus YGR135W, strain pre9, hits give low values 0.982 | locus YGR229C, strain SMI1, hits give low values 1 | locus YGR252W, strain gcn5, hits give low values 1.03 | locus YHR013C, strain ard1, hits give low values 1.03 | locus YHR027C, strain rpn1, hits give low values 1.01 | locus YHR030C, strain SLT2, hits give low values 1.01 | locus YHR079C, strain IRE1 (second series), hits give low values 1.01 | locus YHR079C, strain IRE1, hits give low values 1.02 | locus YHR094C, strain hxt1, hits give low values 1.01 | locus YHR129C, strain ARP1, hits give low values 1.02 | locus YHR142W, strain chs7, hits give low values 1.01 | locus YHR200W, strain rpn10, hits give low values 1 | locus YIL066C, strain RNR3, hits give low values 1.02 | locus YIL073C, strain SPO22, hits give low values 1.03 | locus YIL125W, strain kgd1, hits give low values 1.01 | locus YIR030C, strain dcg1, hits give low values 0.997 | locus YJL092W, strain hpr5, hits give low values 1.02 | locus YJL095W, strain BCK1 (second series), hits give low values 1.01 | locus YJL095W, strain BCK1, hits give low values 1.01 and 1.02 | locus YJL115W, strain asf1, hits give low values 1.02 | locus YJL129C, strain trk1, hits give low values 1.02 | locus YJL134W, strain LCB3, hits give low values 1 | locus YJL154C, strain vps35, hits give low values 1.02 | locus YJL164C, strain tpk1, hits give low values 1.01 | locus YJL166W, strain qcr8, hits give low values 1.01 | locus YJL168C, strain set2, hits give low values 1.01 | locus YJL187C, strain SWE1 (second series), hits give low values 1.02 | locus YJR043C, strain POL32, hits give low values 0.999 | locus YJR066W, strain TOR1, hits give low values 0.99
